Screening data as filed in PubChem.
Sampled rows, rich in hits. Any-hit rate of the full collection: about 6.5%.
HCMV antiviral: human cytomegalovirus inhibition. HFF cells, HCMV-luciferase reporter, 72 h; hits give low values. 410,000 compounds, 4.5% hits. activity change, negative = inhibition, % at 57.5 µM; in the data active = activity change below about -60%; inconclusive = no clear call, values can overlap the other calls; inactive = above about -39%
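Luciferase read-out from HCMV-luciferase-infected HFFs (MOI 1 PFU/cell) 72 h post infection at 37C; compounds added after 16 h cell attachment; activity normalized between buffer-only basal and Salinomycin (10uM) inhibitor controls.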
MARV entry inh: Marburg virus entry inhibition. Marburg virus pseudotyped entry inhibition, cell reporter. Potency, µM (doses to about 37.8 µM), actives largely listed as inhibitors. 300,000 compounds, 1.8% hits. AID 540276; calls by dose curve; tested in HEK293 cells
LASV entry inh: inhibitors of Lassa virus binding or cell entry | Lassa virus pseudotype entry inhibition, cell reporter | Potency, µM (highest dose often 37.9 µM), most hits filed as inhibitors | 300,000 compounds, 1.2% hits | AID 540256; calls by dose curve; tested in HEK293 cells; note: nearly all actives have a fitted effect of over 50% in size
Vaccinia Venus: vaccinia inhibition (Venus reporter). Vaccinia virus Venus reporter expression, fluorescence. Potency, µM (series often up to 36.5 µM), hits mostly inhibitors. 330,000 compounds, 0.46% hits. AID 720580; calls by dose curve; tested in A549 cells; note: nearly all actives have a fitted effect of over 30% in size
FMDV inh: blocks foot and mouth disease virus; 410,000 compounds, 1.2% hits; Potency, µM (doses to about 57.9 µM), actives largely listed as inhibitors; FMDV antiviral cell-based qHTS; AID 1159524; calls by dose curve; tested in HEK293T cells; note: read-out not given here; nearly all actives have a fitted effect of over 45% in size
VACV mCherry inh: inhibitors of vaccinia virus infection (mCherry reporter signal) | Vaccinia virus mCherry reporter infection, fluorescence | Potency, µM (top dose mostly 36.5 µM), actives largely listed as inhibitors | 310,000 compounds, 0.63% hits; calls by dose curve; tested in A549 cells; note: nearly all actives have a fitted effect of over 35% in size
Of the large screens only hits and unclear results are named; the others gave an inactive call.

COc1cc(OC)c(NC(=O)C(NS(=O)(=O)c2cccc3nsnc23)c2ccccc2)cc1Cl (stereo not given)	none
O=C(Nc1ccccc1F)c1nc[nH]c1C(=O)NCc1ccccc1	Vaccinia Venus inconclusive (no result: MARV entry inh, LASV entry inh)
COc1cc2c(cc1OC)n(CC(=O)c1ccc(F)cc1)c(=O)n1nc(CCn3nc(C)cc3C)nc21	HCMV antiviral inconclusive, LASV entry inh inconclusive (no result: MARV entry inh)
Cc1ccc(-c2ccc(/C=C3\C(=O)ON=C3c3ccccc3)o2)c([N+](=O)[O-])c1	HCMV antiviral -94.5, MARV entry inh inconclusive (no result: Vaccinia Venus, VACV mCherry inh)
CCOC(=O)COc1ccc(Br)cc1/C=C/c1[nH]c(=O)[nH]c(=O)c1[N+](=O)[O-]	MARV entry inh inconclusive, LASV entry inh inconclusive, FMDV inh 28µM
COc1ccc(NC(=O)c2cccc([N+](=O)[O-])c2)cc1	LASV entry inh inconclusive
C#CC(C)(CC)NC(=O)Cn1nnc(-c2ccc(OCc3ccccc3F)cc2)n1 (stereo not given)	MARV entry inh inconclusive, Vaccinia Venus 11.2µM, VACV mCherry inh inconclusive
Cc1ccc2cc(CN(Cc3ccccc3)Cc3nnnn3C3CCCC3)c(=O)[nH]c2c1	MARV entry inh inconclusive, Vaccinia Venus inconclusive (no result: FMDV inh)
COc1ccc(-c2cc(N3CCCC3)n3ncnc3n2)cc1	HCMV antiviral -97.5, FMDV inh inconclusive, VACV mCherry inh inconclusive
O=C(Nc1ccc(NC(=O)c2sc3ccccc3c2Cl)cc1)c1ccco1	HCMV antiviral -75.8, MARV entry inh inconclusive, FMDV inh inconclusive
O=C(NCc1ccco1)N[C@H]1CC[C@@]23CCCN2C(=O)CCC[C@H]3C1Cc1ccccc1 (stereo not given in full)	none (no result: MARV entry inh, LASV entry inh, Vaccinia Venus, FMDV inh, VACV mCherry inh)
CCN(CC)CCSc1nnc2c3cc(C)ccc3n(Cc3ccccc3)c2n1	HCMV antiviral -85, MARV entry inh inconclusive, LASV entry inh inconclusive
O=[N+]([O-])c1ccc(S(=O)(=O)c2ccccc2)nc1	HCMV antiviral -98.0, Vaccinia Venus inconclusive, FMDV inh 35.5µM (no result: MARV entry inh, LASV entry inh)
CCCC(=O)NC(c1ccc(Cl)cc1Cl)c1ccc2cccnc2c1O (stereo not given)	HCMV antiviral -105, MARV entry inh 2.2µM, LASV entry inh inconclusive, Vaccinia Venus inconclusive, VACV mCherry inh inconclusive
Cn1nnnc1SCCCNCc1cc(Br)ccc1OCc1ccccc1	HCMV antiviral -63.0, MARV entry inh inconclusive, FMDV inh inconclusive
COc1ccc(C2=Nn3c(nnc3-c3ccccc3OC)SC2)cc1OCC1CC1	HCMV antiviral -84, FMDV inh inconclusive (no result: MARV entry inh, LASV entry inh, Vaccinia Venus, VACV mCherry inh)
CCc1nnc(NC(=O)CCc2ccc(C)o2)s1	none (no result: Vaccinia Venus, VACV mCherry inh)
COc1ccc(/C=N/Nc2nnc(Cc3ccc(OC)c(OC)c3)c(=O)[nH]2)cc1OC	LASV entry inh inconclusive
COc1ccc(NC(=O)c2cc([N+](=O)[O-])ccc2O)cc1	HCMV antiviral -102.1, Vaccinia Venus inconclusive, FMDV inh 6.31µM, VACV mCherry inh 6.31µM (no result: MARV entry inh, LASV entry inh)
c1ccc(C2[C@H]3CN(Cc4cccnc4)[C@H](c4ccccc4)C34CC2(c2cccnc2)C4)cc1 (stereo not given in full)	HCMV antiviral -65, Vaccinia Venus inconclusive (no result: MARV entry inh, LASV entry inh)
Cc1c(Cl)cccc1N=Cc1ccc([N+](=O)[O-])s1	HCMV antiviral -108, MARV entry inh inconclusive, LASV entry inh inconclusive (no result: Vaccinia Venus, VACV mCherry inh)
Cc1ccc2c(c1)N(CCCC(=O)NCc1cccc(F)c1)C(=O)CO2	MARV entry inh inconclusive, LASV entry inh inconclusive
COc1ccc(-n2nc(C(=O)NCCc3ccc(OC)c(OC)c3)c3c4ccccc4n(C)c3c2=O)cc1Cl	MARV entry inh inconclusive, LASV entry inh inconclusive, FMDV inh inconclusive
Cc1ccc2c(c1)S/C(=C\c1cccc[n+]1C)N2CCO	HCMV antiviral -97, FMDV inh inconclusive (no result: MARV entry inh, LASV entry inh, Vaccinia Venus, VACV mCherry inh)
COc1ccc(C(=O)Nc2ccccc2Cc2ccccc2)c(OC)c1	HCMV antiviral -71, VACV mCherry inh inconclusive
O=C(Nc1ccc(Cl)cc1)C1CCCCN1S(=O)(=O)c1ccccc1 (stereo not given)	HCMV antiviral -100.7, MARV entry inh inconclusive, Vaccinia Venus 10µM, FMDV inh inconclusive, VACV mCherry inh inconclusive
CC(C)C(=O)N1CCN(c2ccccc2NC(=O)COc2ccc(C3CCCCC3)cc2)CC1	MARV entry inh 7.9µM, Vaccinia Venus inconclusive, FMDV inh inconclusive (no result: HCMV antiviral)
O=C(N/N=C/c1ccccc1)c1cc(-c2ccc3c(c2)OCO3)n[nH]1	none
COC(=O)[C@@H]1C[C@@H](NC(=O)c2cccc3c(C)c(C)[nH]c23)CN1Cc1cccc2ccccc12	none (no result: HCMV antiviral, MARV entry inh, LASV entry inh)
Cc1nc2c(-c3ccccc3)c(C)nn2c(C)c1CCC(=O)NCc1ccc(F)cc1	none
C=CCN1CCc2cccc3c2C1Cc1ccc(O)c(O)c1-3 (stereo not given)	MARV entry inh 11.2µM (no result: HCMV antiviral, LASV entry inh)
Cc1c2ccncc2cc2c1[nH]c1ccccc12	HCMV antiviral inconclusive, MARV entry inh inconclusive, Vaccinia Venus 10µM, VACV mCherry inh 16µM
CN(CC(=O)N1CCCCCC1)S(=O)(=O)c1cccc2cccnc12	none (no result: MARV entry inh, LASV entry inh)
COc1ccc(CCNC(=O)CCN2C(=O)c3cccc4cccc(c34)C2=O)cc1OC	none (no result: MARV entry inh, LASV entry inh, Vaccinia Venus, VACV mCherry inh)
COc1cc(C(=O)Oc2cccc(/C=N/NC(=O)c3cc(C)[nH]n3)c2)cc(OC)c1OC	MARV entry inh inconclusive, LASV entry inh inconclusive
CCn1c(-c2ccccc2F)nc2cc(C(=O)N3CCCC(CO)C3)cc(NC(C)=O)c21 (stereo not given)	none (no result: HCMV antiviral, MARV entry inh, LASV entry inh)
CC(C)c1ccccc1-n1c(SCc2cc(=O)oc3ccc4ccccc4c23)nnc1-c1cccnc1	MARV entry inh inconclusive, LASV entry inh inconclusive, FMDV inh 14.1µM
O=S(=O)(c1ccc(NC(=S)NN=Cc2ccccc2O)cc1)N1CCCCC1	HCMV antiviral -61.2, MARV entry inh inconclusive, LASV entry inh 6.31µM, Vaccinia Venus inconclusive, VACV mCherry inh 12.6µM
COc1cccc2sc(NN)nc12	none
Cc1ccc2c(c1)S/C(=C/c1ccc[n+](CCO)c1)N2C	HCMV antiviral -95, MARV entry inh inconclusive, FMDV inh inconclusive (no result: LASV entry inh)
CCc1ccc(NC(=S)NCc2cccnc2)cc1	none
COCC(=O)Nc1cc(C(=O)N2CCCC(C(C)=O)C2)cc2nc(-c3ccccc3)n(C)c12 (stereo not given)	none (no result: HCMV antiviral, MARV entry inh, LASV entry inh)
COC(=O)c1ccc(Nc2nc(N3CCOCC3)nc(N3CCOCC3)n2)cc1	MARV entry inh 2µM, LASV entry inh inconclusive
O=C(NNc1nc2ccccc2s1)Nc1ccc(F)cc1	none (no result: MARV entry inh, LASV entry inh, Vaccinia Venus, VACV mCherry inh)
Fc1ccc(C(OCCN2CCCC2)c2ccc(F)cc2)cc1	MARV entry inh inconclusive
CCC(C)NC(=O)CSc1nc2cc3c(cc2c(=O)n1CCCC(=O)NCc1ccc2c(c1)OCO2)OCO3 (stereo not given)	none (no result: MARV entry inh)
CCCCOc1nnc(-c2ccc(OCC)cc2)c2ccccc12	MARV entry inh inconclusive, FMDV inh inconclusive
COc1ccc(CCNC(=O)c2ccc(-c3ccc([N+](=O)[O-])cc3)o2)cc1OC	HCMV antiviral -68.8, MARV entry inh inconclusive, LASV entry inh inconclusive, FMDV inh 17.8µM
Cc1cnc(-n2ncc(C(=O)NCC(C)(C)N3CCOCC3)c2C)nc1-c1cccs1	none (no result: HCMV antiviral, MARV entry inh, LASV entry inh)
CSc1nc2ccc(NC(=O)c3ccccn3)cc2s1	MARV entry inh inconclusive, LASV entry inh 2µM
CC(C)(C)OC(=O)/C=C/[C@@H]1Cc2ccccc2N1	none (no result: MARV entry inh, LASV entry inh, Vaccinia Venus, FMDV inh, VACV mCherry inh)
